# Measured values reported in article PMC5540273 (PLoS ONE, 2017).
# Legend:
# Conditions in all cases: concentration: 1 μM, replicates: in singlicate; n = 1
# PLK2 = system: PLK2
# PLK3 = system: PLK3
# PLK4 = system: PLK4
# PRKCD = system: PRKCD
# PRKCE = system: PRKCE
# PRKCH = system: PRKCH
# PRKCI = system: PRKCI
# PRKCQ = system: PRKCQ
# PRKD1 = system: PRKD1
# PRKD2 = system: PRKD2
# PRKD3 = system: PRKD3
# PRKG1 = system: PRKG1
# PRKG2 = system: PRKG2
# PRKR = system: T1, PRKR
# T1 construct: gene EIF2AK2
# PRKX = system: PRKX
# PRP4 = system: PRP4
# PYK2 = system: T2, PYK2
# T2 construct: gene PTK2B
# QSK = system: QSK
# RAF1 = system: RAF1
# RET = system: RET
# 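Note: KINOMEscan kinase panel screen.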
SMILES,%Inh (PLK2) [%],%Inh (PLK3) [%],%Inh (PLK4) [%],%Inh (PRKCD) [%],%Inh (PRKCE) [%],%Inh (PRKCH) [%],%Inh (PRKCI) [%],%Inh (PRKCQ) [%],%Inh (PRKD1) [%],%Inh (PRKD2) [%],%Inh (PRKD3) [%],%Inh (PRKG1) [%],%Inh (PRKG2) [%],%Inh (PRKR) [%],%Inh (PRKX) [%],%Inh (PRP4) [%],%Inh (PYK2) [%],%Inh (QSK) [%],%Inh (RAF1) [%],%Inh (RET) [%]
O=C(Nc1n[nH]c2nc(-c3ccccc3)ccc12)C1CC1 [SB-708999],0,0,17,0,2,24,27,0,0,7,0,1,0,0,5,7,0,0,23,32
Cc1cccc(Nc2nc(N[C@H]3CCCC[C@H]3N)ncc2C(N)=O)c1.Cl [GSK986310],0,0,16,53,56,43,28,53,50,56,58,20,0,30,25,1,71,18,3,76
COC(=O)Nc1nc2ccc(Oc3ccc(NC(=O)Nc4cc(C(F)(F)F)ccc4F)cc3)cc2[nH]1.Cl [GW654607],0,0,0,4,12,8,21,16,28,3,15,9,10,3,10,0,15,28,91.3,100
O=C(O)C(F)(F)F.O=c1[nH]ccc2nc(N[C@@H]3CCNC3)nc(Nc3cc(Cl)cc(Cl)c3)c12 [GSK2188764],26,16,81,99.6,100,97.4,85,95.1,82,93.4,96.5,61,98.5,76,95,63,98.8,38,0,51
Fc1cc(Cl)ccc1Nc1ccnc2cc(-c3ccc(CN4CCSCC4)o3)ccc12 [GW560106],0,0,97.6,14,13,21,23,0,24,19,0,27,66,3,1,29,0,63,12,98.3
Cc1ccc(NC(=O)c2ccnc(N3CCCCC3)c2)cc1-c1ccc(C(=O)NCC2CC2)cc1 [GW775610],0,0,24,9,9,0,6,2,0,0,0,73,0,3,5,0,5,0,85,5
Nc1ncc(-c2cn[nH]c2)c2scc(-c3ccc4c(c3)CCN4C(=O)Cc3ccccc3)c12 [GSK2593067],17,0,0,0,0,16,32,17,0,0,11,27,0,0,21,0,9,9,0,34
COc1cc(Nc2nccc(N3CCC(NC(=O)Nc4ccc5c(c4)OCO5)C3)n2)cc(OC)c1OC (stereo not shown) [GSK1379766],0,2,48,0,8,0,11,0,0,0,0,0,0,0,33,50,15,3,0,28
